Laboratory results published in PubChem BioAssay (NCATS).
Records with an inconclusive call do not appear. Active and inactive are the calls of the source. Calls come from the whole dose curve; as a rule, active = well fitted inhibition curve with a large enough effect; inconclusive = small, poorly fitted or top-dose-only effect; inactive = flat fitted curve, though single readings scatter.

What was measured:
Assay in all cases: qHTS profiling for inhibitors of Plasmodium falciparum proliferation (AID 504749); note: nearly all actives have a fitted effect of over 60% in size
Conditions in all cases: P. falciparum in erythrocytes, SYBR Green DNA, 72 h; series mostly up to 28.7 µM
CP268 = system: CP268
Method in brief: (§1)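 In a 72 h erythrocytic culture (37 C, humidified, 5% CO2) at 2.5% hematocrit and 0.3% starting parasitemia, compounds were tested; SYBR Green I in detergent lysis buffer stained parasite DNA overnight.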

CP269 = system: CP269
Method in brief: as §1

CP286 = system: CP286
Method in brief: as §1

CP291 = system: CP291
Method in brief: as §1

CP297 = system: CP297
Method in brief: as §1

CP305 = system: CP305
Method in brief: as §1

CP315 = system: CP315
Method in brief: as §1

CP325 = system: CP325
Method in brief: as §1

CP329 = system: CP329
Method in brief: as §1

CP335 = system: CP335
Method in brief: as §1

DFO2036 = system: DFO2036
Method in brief: as §1

DIV14 = system: DIV14
Method in brief: as §1

DIV17 = system: DIV17
Method in brief: as §1

DIV30 = system: DIV30
Method in brief: as §1

Dd2 = system: Dd2
Method in brief: as §1

ECU = system: ECU
Method in brief: as §1

FAB9 = system: FAB9
Method in brief: as §1

GB4 = system: GB4
Method in brief: as §1

HB3 = system: HB3
Method in brief: as §1

ICS = system: ICS
Method in brief: as §1

JCK = system: JCK
Method in brief: as §1

N140 = system: N140
Method in brief: as §1

P93_24 = system: P93_24
Method in brief: as §1

P94_40 = system: P94_40
Method in brief: as §1

PAD = system: PAD
Method in brief: as §1

PC15 = system: PC15
Method in brief: as §1

PC26 = system: PC26
Method in brief: as §1

PC49 = system: PC49
Method in brief: as §1

SC27B = system: SC27B
Method in brief: as §1

TAB109 = system: TAB109
Method in brief: as §1

TAB113 = system: TAB113
Method in brief: as §1

TAB165 = system: TAB165
Method in brief: as §1

W2 = system: W2
Method in brief: as §1

Measured: Potency

O=c1[nH]c(=O)n(C2C[C@H](O)[C@@H](CO)O2)cc1C(F)(F)F (stereo partly drawn)
inactive: all assays above
